Laboratory results from PubChem BioAssay AID1851 (National Center for Advancing Translational Sciences (NCATS), 2009).
Among all 16,000 compounds or so, about 4,000 (25%) were called active. Not shown: some 26% with an inconclusive outcome. Calls come from the whole dose curve; as a rule, active = well fitted curve in the direction sought with a large enough effect; inconclusive = small, poorly fitted or top-dose-only effect, or effect the other way; inactive = no such curve, though single readings can be large or run the other way. The list is a sample of the results.

Each molecule was assayed against Cytochrome P450 2C9 (Homo sapiens) (UniProt P11712) (assay: Cytochrome panel assay with activity outcomes). Conditions: recombinant CYP, pro-luciferin dealkylation, luminescence, p450-cyp2c9; series mostly up to 57.1 µM.
Cytochrome P450 2C9 (Homo sapiens), sequence (P11712 whole entry, looked up): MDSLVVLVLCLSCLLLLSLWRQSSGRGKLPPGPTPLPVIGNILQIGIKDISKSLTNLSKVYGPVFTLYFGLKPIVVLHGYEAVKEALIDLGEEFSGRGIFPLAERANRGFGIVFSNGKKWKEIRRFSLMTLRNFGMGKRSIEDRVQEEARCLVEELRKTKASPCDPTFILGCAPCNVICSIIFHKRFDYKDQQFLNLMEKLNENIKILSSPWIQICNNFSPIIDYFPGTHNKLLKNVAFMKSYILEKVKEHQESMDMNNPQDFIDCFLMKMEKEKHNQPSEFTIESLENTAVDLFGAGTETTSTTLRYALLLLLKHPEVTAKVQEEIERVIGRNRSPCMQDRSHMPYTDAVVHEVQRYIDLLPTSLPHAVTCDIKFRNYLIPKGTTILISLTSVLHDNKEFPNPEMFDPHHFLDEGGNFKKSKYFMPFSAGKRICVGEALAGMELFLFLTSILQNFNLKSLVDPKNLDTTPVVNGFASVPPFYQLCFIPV
% is set by controls: 0 for no effect and ±100 for the full control effect.

activity, negative = inhibition, inactive:
CC(C)NCC[C@@H](O)c1cc2ccccc2o1 17.2% [at 11.4 µM], CNc1nc(-c2ccccc2CN(C)C)nc2ccccc12 4.11% [at 2.29 µM], Cc1ccc([C@@]2(C)CC/C(=N/N=C3\CC[C@](C)(c4ccc(C)c(C)c4)c4cc(C)c(C)cc43)c3cc(C)c(C)cc32)cc1C -6.14% [at 11.4 µM], CN(C)Cc1ccccc1-c1cc(NCc2cccs2)ncn1 12.8% [at 2.29 µM], Cc1ccc(S(=O)(=O)NC(=O)Nc2ncn[nH]2)cc1 4.99% [at 11.4 µM], NC(N)=Nc1nc2ccc([N+](=O)[O-])cc2[nH]1 9.74% [at 11.4 µM], CO[C@@H]1COC(=O)[C@H](CCSC)NC(=O)C/C=C\[C@@H](C)COC(=O)[C@@H]2CCCN2C(=O)C/C=C\[C@H]1C 13.2% [at 11.4 µM], CCOC(=O)N/N=C1/C[C@@H](O)[C@@H](O)[C@@H]2[C@@H]3C(=O)N(C4CCCCC4)C(=O)[C@H]3CC[C@H]12 -8.52% [at 11.4 µM], C#CCCCO/N=C1/C[C@@H](O)[C@@H](O)[C@@H]2[C@@H]3C(=O)N(CC)C(=O)[C@H]3CC[C@@H]12 0.179% [at 11.4 µM], C#CCCCO/N=C1/C[C@@H](O)[C@@H](O)[C@@H]2[C@@H]3C(=O)N(CCC(=O)OCC)C(=O)[C@H]3CC[C@@H]12 2.98% [at 11.4 µM], Cc1noc(C)c1-c1nccc(N2CCOCC2)n1 7.39% [at 2.29 µM], c1ccc(C2=NN[C@@H]3c4ccccc4-c4ccccc4N3C2)cc1 6.37% [at 11.4 µM], CN(C)S(=O)(=O)Nc1ccccn1 0.0893% [at 11.4 µM], CC(=O)OC[C@@H]1O[C@@H](O/N=C2/C[C@@H](O)[C@@H](O)[C@@H]3[C@@H]4C(=O)N(C5CCCCC5)C(=O)[C@H]4CC[C@H]23)[C@H](OC(C)=O)[C@H](OC(C)=O)[C@@H]1OC(C)=O 9.42% [at 11.4 µM]

AC50, inactive:
COCCn1c(=O)c(-c2ccc(OC)cc2)nc2cnc(Nc3cccc(OC)c3)nc21, O=S(=O)(c1ccccc1)N1CCC2(CC1)CN(Cc1nccs1)C2, COCC(=O)N1CCC[C@@]2(CCN(Cc3ccccc3OC)C2)C1, COc1ncc2nc(CCc3ccccc3)c(=O)n(C)c2n1, CCN1CCN(c2nc3c(c(=O)[nH]c(=O)n3C)n2CCCSc2ncccn2)CC1, CC(C)OCCCNC(=O)C1CC(=O)N(C2CCCCCCC2)C1 (stereo not drawn), Cc1cccn2c(=O)c(C=NCc3ccco3)c(Nc3ccc(SC(F)F)cc3)nc12, CCn1c(SCc2ccc(C)cc2)nnc1-c1nn(-c2ccccc2)ccc1=O, O=[N+]([O-])c1cc(/C=N/N2CCN(C3c4ccccc4-c4ccccc43)CC2)ccc1Cl, C=CCOc1ccc(CNC(C)(C)CO)cc1OC, COc1ccc(-n2c(=O)cnc3cnc(OC)nc32)cc1

AC50, active:
CCOC(=O)c1c(C)nc2c(c1-c1ccccc1)C(=O)CCC2 17.8 µM, CCc1ccc(C(=O)N2CCC(c3nc4ccccc4s3)CC2)cc1 1.58 µM, Cc1cc(C)c(S(=O)(=O)N2CCCCC2)c(C)c1N(C)S(=O)(=O)c1ccccc1 2 µM, COc1cccc(/C=N/Nc2nc(N3CCCC3)nc(N3CCCC3)n2)c1O 12.6 µM, C[C@@H]1CC[C@H]2C(=O)N3[C@@H](CC[C@@H](C)[C@@H]3c3ccc(Br)cc3)C(=O)N2[C@@H]1c1ccc(Br)cc1 3.98 µM, COc1ccc(-n2ccnc2SCC(=O)Nc2ccc(OC)cc2OC)cc1 4.47 µM, O=C(c1ccc([N+](=O)[O-])cc1)[C@@H](Br)[C@@H](Br)c1ccnc2ccccc12 3.16 µM, COc1ccc(C(=O)Nc2scc(-c3ccc(Cl)cc3Cl)c2C(N)=O)cc1 0.631 µM, CCSc1nnc(NC(=O)C(C(F)(F)F)C(F)(F)F)s1 7.94 µM, CCN(C(=O)CSc1nc2cc(C(=O)OC)ccc2c(=O)n1Cc1ccco1)c1cccc(C)c1 0.2 µM, CCc1cc2c(=O)n(-c3ccccc3)c(=S)[nH]c2s1 14.1 µM, Cc1[nH]n(C(C)(C)C)c(=O)c1Sc1ccc(Cl)cc1 12.6 µM, CC(=O)Nc1ccc(-c2nnc(SCC(=O)c3ccc4c(c3)Cc3ccccc3-4)n2C)cc1 12.6 µM, COC(=O)C1=C(C)NC(C)=C([N+](=O)[O-])[C@H]1c1ccccc1C(F)(F)F 2 µM, Clc1ccc(Cn2c(-c3cccnc3Cl)nc3ccccc32)c(Cl)c1 5.62 µM, CCCC(=O)NCCc1c2n(c3ccc(OC)cc13)Cc1ccccc1-2 1.26 µM, O=C(Nc1ccccc1C(=O)NCC1CCCO1)c1ccc(Cl)cc1Cl (stereo not drawn) 10 µM, CCc1c(C)c(C#N)c2nc3ccccc3n2c1N1CCN(c2cc(C)ccn2)CC1 1.26 µM
